Source: PubChem BioAssay (NCATS)
Values without a mark were called inactive. Inconclusive results are not listed. Entries that show only a call come without a potency. The source made the active and inactive calls. Unless noted, calls follow the shape of the dose curve; as a rule, active = well fitted curve in the direction sought with a large enough effect; inconclusive = small, poorly fitted or top-dose-only effect, or another doubt; inactive = no such curve, though single readings can be large; an effect the other way counts as inactive or inconclusive.

Legend:
[1] = molecular target: Tumor susceptibility gene 101 protein (Homo sapiens) (UniProt Q99816); assay: qHTS Validation Assay for Iinhibitors of HIV-1 Budding by Blocking the Interaction of PTAP/TSG101 (AID 485342; calls by dose curve)
Tumor susceptibility gene 101 protein (Homo sapiens), sequence (Q99816 whole entry, looked up, the tested form may be a part): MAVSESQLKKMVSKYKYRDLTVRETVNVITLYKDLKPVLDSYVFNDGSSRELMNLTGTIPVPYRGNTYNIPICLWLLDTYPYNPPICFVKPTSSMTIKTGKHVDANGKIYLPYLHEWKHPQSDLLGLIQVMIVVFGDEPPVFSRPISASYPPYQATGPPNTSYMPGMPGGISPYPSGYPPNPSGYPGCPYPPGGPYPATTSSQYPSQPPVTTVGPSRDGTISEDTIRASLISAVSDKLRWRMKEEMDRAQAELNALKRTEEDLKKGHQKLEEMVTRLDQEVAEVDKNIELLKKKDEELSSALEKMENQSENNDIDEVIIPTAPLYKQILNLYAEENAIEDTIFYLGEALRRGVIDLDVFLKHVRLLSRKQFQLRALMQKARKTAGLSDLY
Procedure, shortened: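 Fluorescence anisotropy measured PTAP-Tsg101 interaction. Final concentrations were 10 uM protein domain and 50 nM labeled peptide, equilibrated 20 min at room temperature.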

[2] = qHTS Validation Assay to Find Inhibitors of Chronic Active B-Cell Receptor Signaling (AID 485345; active = well fitted curve in the direction sought with a large enough effect in the main read-out, with a control signal flat, not every such curve was filed as active)
Procedure, shortened: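 TMD8 ABC-DLBCL cells stably carrying doxycycline-inducible IkappaBalpha–green luciferase fusion plus unfused red luciferase; compounds 46 uM to 3 nM, 4 h at 37C with doxycycline. Corrected green/red luminescence ratio normalized to 10 uM MG-132 and basal cell wells; curves fitted.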

[3] = molecular target: Beta-2 adrenergic receptor (Homo sapiens) (UniProt P07550); assay: qHTS validation assay of beta-arrestin-biased ligands of beta2-adrenergic receptor (AID 485366)
Procedure, shortened: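 Tango cells (recombinant beta2-AR with recombinant beta-arrestin; recruitment releases tTA driving luciferase) were treated with compounds titrated up to 46 microM for 18 hr at 37 degrees C. Luminescence gave %Activity, and concentration-response curves were curve-classified.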

[4] = molecular target: ATP-dependent 6-phosphofructokinase (Trypanosoma brucei brucei) (UniProt O15648); assay: qHTS Validation Assay to Find Inhibitors of T. brucei phosphofructokinase (AID 485368); settings: outcome: dose series up to 57.5 µM
ATP-dependent 6-phosphofructokinase (Trypanosoma brucei brucei), sequence (O15648 whole entry, looked up): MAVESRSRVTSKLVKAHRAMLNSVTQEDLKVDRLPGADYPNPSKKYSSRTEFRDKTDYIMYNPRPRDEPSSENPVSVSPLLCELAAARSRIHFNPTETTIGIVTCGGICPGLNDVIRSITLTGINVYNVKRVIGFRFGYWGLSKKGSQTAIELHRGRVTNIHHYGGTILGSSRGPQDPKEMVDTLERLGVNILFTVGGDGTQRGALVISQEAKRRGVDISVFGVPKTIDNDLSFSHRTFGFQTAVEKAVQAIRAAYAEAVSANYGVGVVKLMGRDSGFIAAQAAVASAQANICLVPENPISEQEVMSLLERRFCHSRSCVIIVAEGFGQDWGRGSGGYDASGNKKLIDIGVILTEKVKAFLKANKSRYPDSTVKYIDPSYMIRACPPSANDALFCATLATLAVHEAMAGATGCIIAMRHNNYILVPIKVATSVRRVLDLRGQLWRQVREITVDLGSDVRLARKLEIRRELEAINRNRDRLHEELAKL
Procedure, shortened: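 Compounds (up to 57 uM, titration series) were pinned into substrate buffer, then 1.25 nM PFK added; after 45 min at room temperature, ADP product was quantified by ADP-Glo luminescence and concentration-response curves fitted.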

[5] = molecular target: Thioredoxin reductase 1, cytoplasmic (Rattus norvegicus) (UniProt O89049); assay: qHTS Assay for Substrates of Mammalian Selenoprotein Thioredoxin Reductase 1 (TrxR1) (AID 488772);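 also: NADPH fluorescence in the first read after selenite addition and not the 8 min delta; series mostly up to about 57 µM; a drop in NADPH fluorescence below the no-compound background marks a TrxR1 substrate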
Thioredoxin reductase 1, cytoplasmic (Rattus norvegicus), sequence (O89049 whole entry, looked up): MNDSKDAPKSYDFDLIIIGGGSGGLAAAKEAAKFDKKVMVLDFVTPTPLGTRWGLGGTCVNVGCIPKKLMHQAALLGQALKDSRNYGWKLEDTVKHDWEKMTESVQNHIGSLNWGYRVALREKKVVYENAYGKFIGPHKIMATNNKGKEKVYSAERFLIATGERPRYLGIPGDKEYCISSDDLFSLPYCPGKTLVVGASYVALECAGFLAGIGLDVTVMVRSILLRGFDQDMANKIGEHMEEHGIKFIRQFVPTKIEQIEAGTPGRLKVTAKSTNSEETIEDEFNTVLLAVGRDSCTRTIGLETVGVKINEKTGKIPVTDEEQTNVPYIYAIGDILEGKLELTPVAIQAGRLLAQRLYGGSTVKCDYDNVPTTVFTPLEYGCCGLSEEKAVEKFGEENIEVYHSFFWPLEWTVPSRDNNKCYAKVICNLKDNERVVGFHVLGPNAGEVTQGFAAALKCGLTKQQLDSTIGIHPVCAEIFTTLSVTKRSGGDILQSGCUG
Procedure, shortened: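 Quantitative HTS in Tris-HCl buffer at pH 7.5 with EDTA and Tween-20, using rat TrxR1, 400 uM NADPH and 400 uM selenite (final). A fall in initial NADPH fluorescence relative to background marked substrate behaviour.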

[6] = molecular target: Thioredoxin reductase 1, cytoplasmic (Rattus norvegicus) (UniProt O89049); assay: qHTS Assay for Inhibitors of Mammalian Selenoprotein Thioredoxin Reductase 1 (TrxR1) (AID 488773);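 also: drop in NADPH fluorescence over an 8 min run after selenite addition; series mostly up to about 57 µM; nearly all actives have a fitted effect of over 40% in size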
Procedure, shortened: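 Steps: enzyme (90 nM) plus NADPH (400 uM final), 5 min at ~22 deg C; compound added, 15 min; selenite (400 uM final) added; fluorescence followed for 8 min. Concentration-response curves derived from the normalized delta values.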

[7] = molecular target: M-phase phosphoprotein 8 (Homo sapiens) (UniProt Q99549); assay: qHTS Validation Assay for Inhibitors for MPP8 Chromodomain Interactions with Methylated Histone Tails (AID 488949); also: nearly all actives have a fitted effect of over 55% in size; also: potency is read from the fitted curve at half-maximal effect
Procedure, shortened: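 Disruption of the preformed MPP8–trimethyl-H3K9 peptide complex (both 50 nM, 30 min, RT) is measured after 30 min compound exposure, using AlphaScreen proximity beads; aurintricarboxylic acid titration serves as plate control.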

[8] = molecular target: Chromobox protein homolog 1 (Homo sapiens) (UniProt P83916); assay: qHTS Validation Assay for Inhibitors of HP1-beta Chromodomain Interactions with Methylated Histone Tails (AID 488953); also: nearly all actives have a fitted effect of over 50% in size; also: potency is read from the fitted curve at half-maximal effect
Chromobox protein homolog 1 (Homo sapiens), sequence (P83916 whole entry, looked up): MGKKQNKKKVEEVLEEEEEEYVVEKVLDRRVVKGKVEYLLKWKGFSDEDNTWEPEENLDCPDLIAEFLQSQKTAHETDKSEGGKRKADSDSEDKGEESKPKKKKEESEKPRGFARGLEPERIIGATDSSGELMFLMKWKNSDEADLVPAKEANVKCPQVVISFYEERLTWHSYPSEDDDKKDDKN
Procedure, shortened: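 Measured as loss of AlphaScreen luminescence from streptavidin donor and nickel acceptor beads (10 ug/mL final) bridging HP1-beta and biotin-H3(1-18)K9me3, each 50 nM. Compounds met the preassembled complex for 30 min at RT.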

[9] = molecular target: Methanococcus maripaludis chaperonin (MmCpn) (UniProt Q6LX38); assay: High-Throughput Screening for Modulators of Cytosolic Chaperonin Activity: MmCpn Primary Screen (AID 488978);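 also: 50 nM MmCpn enzyme hydrolysing 30 µM ATP at 37 °C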
Procedure, shortened: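 Measures ATPase turnover of the M. maripaludis chaperonin (50 nM final) against 30 uM ATP over 10 min at 37C, with compound added 5 min beforehand at room temperature. ADP is quantified by HTRF immunodetection.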

[10] = molecular target: D(1A) dopamine receptor (Homo sapiens) (UniProt P21728); assay: HTS Assay for Allosteric Agonists of the Human D1 Dopamine Receptor: Primary Screen for Agonists (AID 488981); also: potency is read from the fitted curve at half-maximal effect
D(1A) dopamine receptor (Homo sapiens), sequence (P21728 whole entry, looked up): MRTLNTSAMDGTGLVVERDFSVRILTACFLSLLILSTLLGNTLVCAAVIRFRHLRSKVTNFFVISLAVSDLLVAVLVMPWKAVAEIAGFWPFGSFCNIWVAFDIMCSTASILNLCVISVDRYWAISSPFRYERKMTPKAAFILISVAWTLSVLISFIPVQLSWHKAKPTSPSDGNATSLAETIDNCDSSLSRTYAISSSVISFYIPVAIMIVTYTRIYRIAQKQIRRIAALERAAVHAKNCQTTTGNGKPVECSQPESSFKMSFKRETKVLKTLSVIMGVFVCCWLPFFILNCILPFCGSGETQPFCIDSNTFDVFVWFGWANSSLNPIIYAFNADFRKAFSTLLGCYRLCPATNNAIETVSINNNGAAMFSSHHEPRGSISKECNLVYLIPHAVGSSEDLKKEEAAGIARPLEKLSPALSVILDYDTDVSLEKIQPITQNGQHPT
Procedure, shortened: (§1)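 Tetracycline-induced HEK293 Trex D1 cells with forced coupling to calcium, loaded with no-wash calcium dye; kinetic fluorescence read 180 s after compound addition for agonism, then a further 180 s after an EC20 dopamine challenge for potentiation.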

[11] = molecular target: ATP-dependent 6-phosphofructokinase (Trypanosoma brucei brucei) (UniProt O15648); assay: qHTS Assay to Find Inhibitors of T. brucei phosphofructokinase: hit validation (AID 492961);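 also: luminescence reports ADP formed as PFK phosphorylates fructose-6-phosphate with ATP; series mostly up to about 51 µM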
Procedure, shortened: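 Compounds titrated; %activity normalized to 0x and 1x enzyme controls, curve-fitted. Readout: ADP-Glo luminescence after 45 min room-temperature reaction of 1.25 nM PFK, 0.1 mM ATP, 0.5 mM F6P, pH 8.0.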

[12] = Validation screen for small molecules that induce genotoxicity in human embryonic kidney (HEK293T) cells expressing luciferase-tagged ELG1 (AID 493106)
Procedure, shortened: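 Reporter-gene quantitative HTS in HEK293T cells carrying luciferase-tagged ELG1, whose level climbs under genotoxic stress. Compound exposure lasts 16 hr at 37 °C before luciferase detection.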

[13] = molecular target: ATPase family AAA domain-containing protein 5 (Homo sapiens) (UniProt Q96QE3); assay: Validation screen for small molecules that inhibit ELG1-dependent DNA repair in human embryonic kidney (HEK293T) cells expressing luciferase-tagged ELG1 (AID 493107);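 also: cells co-treated with the DNA-damaging agent 5-fluorouridine alongside compound; series mostly up to about 46 µM; inhibitors lower the ELG1-luciferase luminescence signal; nearly all actives have a fitted effect of over 70% in size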
ATPase family AAA domain-containing protein 5 (Homo sapiens), sequence (Q96QE3 whole entry, looked up, the tested form may be a part): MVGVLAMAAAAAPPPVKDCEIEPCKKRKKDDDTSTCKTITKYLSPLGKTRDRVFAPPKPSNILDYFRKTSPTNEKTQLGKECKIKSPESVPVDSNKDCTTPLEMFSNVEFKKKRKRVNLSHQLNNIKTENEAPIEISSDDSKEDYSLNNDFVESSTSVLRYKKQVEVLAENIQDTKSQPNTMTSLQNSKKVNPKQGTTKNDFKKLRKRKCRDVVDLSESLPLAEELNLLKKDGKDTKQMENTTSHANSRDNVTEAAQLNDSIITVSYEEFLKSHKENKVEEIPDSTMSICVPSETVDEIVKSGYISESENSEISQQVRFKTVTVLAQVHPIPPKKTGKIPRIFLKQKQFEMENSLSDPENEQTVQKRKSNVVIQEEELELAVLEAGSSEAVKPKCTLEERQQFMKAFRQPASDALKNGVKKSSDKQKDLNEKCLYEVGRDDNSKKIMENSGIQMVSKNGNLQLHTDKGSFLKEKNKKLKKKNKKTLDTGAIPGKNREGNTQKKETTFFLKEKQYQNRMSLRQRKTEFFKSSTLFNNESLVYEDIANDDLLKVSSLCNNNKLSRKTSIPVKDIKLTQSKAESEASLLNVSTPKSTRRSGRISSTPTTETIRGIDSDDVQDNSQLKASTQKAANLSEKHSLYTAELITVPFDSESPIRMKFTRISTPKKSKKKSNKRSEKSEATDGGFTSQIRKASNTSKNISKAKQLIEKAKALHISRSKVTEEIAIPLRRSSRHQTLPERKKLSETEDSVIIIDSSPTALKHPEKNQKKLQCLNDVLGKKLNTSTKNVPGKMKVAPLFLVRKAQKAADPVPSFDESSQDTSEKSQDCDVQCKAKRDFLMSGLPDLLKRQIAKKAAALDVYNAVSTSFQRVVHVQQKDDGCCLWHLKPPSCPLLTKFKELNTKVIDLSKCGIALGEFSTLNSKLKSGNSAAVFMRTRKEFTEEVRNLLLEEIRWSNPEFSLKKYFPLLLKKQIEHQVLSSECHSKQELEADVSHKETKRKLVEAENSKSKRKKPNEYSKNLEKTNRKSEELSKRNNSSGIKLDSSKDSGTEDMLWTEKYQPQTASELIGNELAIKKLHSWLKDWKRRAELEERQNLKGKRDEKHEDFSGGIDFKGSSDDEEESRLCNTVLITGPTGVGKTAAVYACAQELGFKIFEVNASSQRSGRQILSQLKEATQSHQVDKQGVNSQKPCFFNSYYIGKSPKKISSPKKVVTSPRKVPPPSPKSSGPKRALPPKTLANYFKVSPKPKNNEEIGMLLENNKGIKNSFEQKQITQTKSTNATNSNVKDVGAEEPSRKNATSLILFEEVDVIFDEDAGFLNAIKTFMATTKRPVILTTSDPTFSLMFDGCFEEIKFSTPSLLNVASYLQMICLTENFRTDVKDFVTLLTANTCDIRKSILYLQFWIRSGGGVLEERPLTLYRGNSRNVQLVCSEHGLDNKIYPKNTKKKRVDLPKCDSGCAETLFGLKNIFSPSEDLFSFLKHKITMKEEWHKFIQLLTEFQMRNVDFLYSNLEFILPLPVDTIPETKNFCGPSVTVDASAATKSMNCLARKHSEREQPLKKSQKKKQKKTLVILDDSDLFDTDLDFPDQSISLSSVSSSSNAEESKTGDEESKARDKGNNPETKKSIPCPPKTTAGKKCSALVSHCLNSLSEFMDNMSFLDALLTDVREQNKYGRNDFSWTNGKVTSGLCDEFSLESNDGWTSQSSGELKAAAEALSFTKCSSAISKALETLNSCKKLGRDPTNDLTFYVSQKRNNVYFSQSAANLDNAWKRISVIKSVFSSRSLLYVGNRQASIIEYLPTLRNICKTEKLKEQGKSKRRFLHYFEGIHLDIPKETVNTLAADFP
Procedure, shortened: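 Quantitative HTS in HEK293T cells carrying luciferase-tagged ELG1, stimulated with 5-fluorouridine alongside compound for 16 hr. Loss of luciferase signal marks inhibition of ELG1 response.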

[14] = Quantitative high throughput screen for delayed death inhibitors of the malarial parasite plastid, 96 hour incubation (AID 488745);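 also: luciferase-expressing P. falciparum in erythrocytes at 2% hematocrit and 0.1% parasitemia; series mostly up to about 29 µM; nearly all actives have a fitted effect of over 70% in size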
Procedure, shortened: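 Growth of reporter-bearing P. falciparum in red cells is measured after 96 h with compound, covering two erythrocytic cycles. Luminescence from the integrated luciferase serves as the growth signal.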

[15] = Quantitative high throughput screen for delayed death inhibitors of the malarial parasite plastid, 48 hour incubation (AID 488752); also: nearly all actives have a fitted effect of over 65% in size
Procedure, shortened: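 One parasite generation (48 h, 37 C, 5% CO2) of luciferase-reporter P. falciparum in erythrocytes is run with test compound; decreased luminescence indicates inhibited growth.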

[16] = molecular target: Transient receptor potential cation channel subfamily V member 1 (Homo sapiens) (UniProt Q8NER1); assay: HTS Assay for Compounds that Act as Enhancers of the Vanilloid Receptor 1 (AID 488979)
Transient receptor potential cation channel subfamily V member 1 (Homo sapiens), sequence (Q8NER1 whole entry, looked up): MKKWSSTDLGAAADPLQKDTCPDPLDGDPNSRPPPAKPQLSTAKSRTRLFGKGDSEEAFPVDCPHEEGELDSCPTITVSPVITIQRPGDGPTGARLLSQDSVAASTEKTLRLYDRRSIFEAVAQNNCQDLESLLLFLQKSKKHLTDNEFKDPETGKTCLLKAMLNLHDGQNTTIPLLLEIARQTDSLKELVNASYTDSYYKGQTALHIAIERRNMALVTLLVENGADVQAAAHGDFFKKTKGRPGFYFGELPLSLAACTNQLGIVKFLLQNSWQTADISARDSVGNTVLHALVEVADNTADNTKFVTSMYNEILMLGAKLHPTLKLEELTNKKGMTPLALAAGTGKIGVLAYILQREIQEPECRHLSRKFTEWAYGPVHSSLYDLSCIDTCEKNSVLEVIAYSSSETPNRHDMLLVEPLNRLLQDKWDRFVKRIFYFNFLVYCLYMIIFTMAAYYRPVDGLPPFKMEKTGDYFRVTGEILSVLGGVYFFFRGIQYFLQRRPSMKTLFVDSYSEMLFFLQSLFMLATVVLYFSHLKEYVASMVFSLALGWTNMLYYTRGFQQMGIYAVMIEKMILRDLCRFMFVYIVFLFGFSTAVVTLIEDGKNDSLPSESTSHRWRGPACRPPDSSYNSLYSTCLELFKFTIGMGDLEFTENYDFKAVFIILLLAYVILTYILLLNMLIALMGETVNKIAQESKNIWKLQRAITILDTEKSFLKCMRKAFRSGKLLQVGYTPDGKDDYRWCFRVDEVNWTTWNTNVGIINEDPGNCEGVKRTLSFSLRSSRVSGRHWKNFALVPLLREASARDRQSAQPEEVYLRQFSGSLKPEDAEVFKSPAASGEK
Procedure, shortened: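 TRPV1 cells loaded with Fluo-8 calcium dye; compound added and Ca2+ signal (ex 480/em 520 nm) followed 3 min, then capsaicin at EC20 added and read 2 more min to detect enhancement.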

[17] = molecular target: D(1A) dopamine receptor (Homo sapiens) (UniProt P21728); assay: HTS Assay for Allosteric Agonists of the Human D1 Dopamine Receptor: Primary Screen for Potentiators (AID 488982)
Procedure, shortened: as §1

[18] = molecular target: Tyrosyl-DNA phosphodiesterase 1 (Homo sapiens) (UniProt Q9NUW8); assay: Confirmation Assay for Inhibitors of Tyrosyl-DNA Phosphodiesterase (TDP1) (AID 489007); settings: recombinant human TDP1 enzymatic activity, dose-response; also: potency is read from the fitted curve at half-maximal effect; nearly all actives have a fitted effect of over 40% in size
Procedure, shortened: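 Confirmation of primary-screen follow-ups in a qHTS format. Substrate cleavage by Tdp1 (1 nM) of a 3'-phosphotyrosine-FITC, 5'-biotin oligo (15 nM) was monitored as decreased AlphaScreen signal after a 5 min room-temperature reaction.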

[19] = molecular target: Thyrotropin receptor (Homo sapiens) (UniProt P16473); assay: qHTS Assay for Antagonists of the Thyroid Stimulating Hormone Receptor (AID 488980); also: series mostly up to about 58 µM
Procedure, shortened: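 Cells expressing human TSHR (HEK293) are dispensed in HBSS/HEPES containing 70 uM RO 20-1724, compound is added, then TSH at EC80 (4 nM final). Antibody in lysis buffer follows, 30 minutes at room temperature before HTRF detection.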

[20] = molecular target: Thyrotropin-releasing hormone receptor (Homo sapiens) (UniProt P34981); assay: qHTS for Small Molecule Agonists and Allosteric Enhancers of Human TRH Receptor: Validation Screen for Agonists (AID 493127;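 active = calcium activation more than 3 SD above the typical response in the agonist read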;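 also: intracellular calcium rise by fluo-8 fluorescence before TRH EC20 addition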); settings: TRH receptor agonist cell assay; at 2 µM; stronger effect = higher value
Procedure, shortened: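 Gq-coupled calcium mobilization in TRHR cells after compound addition, monitored kinetically with fluo-8 dye on an FDSS reader.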

In the case of `Cc1ncsc1CCCl`, the outcome [1] is reported as “inactive”, the outcome [2] is reported as “inactive” and the outcome [3] is reported as “inactive”. For the same compound, the outcome [4] was “inactive”, the outcome [5] was “inactive” and the outcome [6] was “inactive”. The Potency [7] was “inactive”, the Potency [8] was “inactive” and the outcome [9] was “inactive”. The Potency [10] was “inactive”, the outcome [11] was “inactive” and the outcome [12] was “inactive”. For the same compound, the outcome [13] was “inactive”.

For `Nc1ccccc1C(=O)O`, the outcome [11] was “inactive”.

For `CCCCC/C=C\C/C=C\C/C=C\C/C=C\CCCC(=O)NCC(=O)O`, the outcome [1] was “inactive”, the outcome [2] was “inactive” and the outcome [3] was “inactive”. For the same compound, the Potency [14] was “inactive”, the Potency [15] was “inactive” and the outcome [5] was “inactive”. The Potency [7] was “inactive”, the Potency [8] was 44.7 µM (active) and the outcome [9] was “inactive”. For the same compound, the outcome [16] was “inactive”, the Potency [10] was “inactive” and the outcome [17] was “inactive”. The Potency [18] was 28.2 µM (active), the outcome [12] was “inactive” and the outcome [13] was “inactive”.

For `Cc1nnc2n1-c1ccc(Cl)cc1C(c1ccccc1Cl)=NC2`, the outcome [11] was “inactive”.

With `CN1C(=O)CCS(=O)(=O)C1c1ccc(Cl)cc1` (configuration not stated) the outcome [1] was “inactive”, the outcome [2] was “inactive” and the outcome [3] was “inactive”. The outcome [4] was “inactive”, the Potency [14] was “inactive” and the Potency [15] was “inactive”. The outcome [5] was “inactive”, the outcome [6] was “inactive” and the Potency [7] was “inactive”. For the same compound, the Potency [8] was “inactive”, the outcome [9] was “inactive” and the outcome [16] was “inactive”. The outcome [19] was “inactive”, the Potency [10] was “inactive” and the outcome [17] was “inactive”. The outcome [12] was “inactive” and the outcome [13] was “inactive”.

In the case of `CC[N+](CC)(CC)CCOc1cccc(OCC[N+](CC)(CC)CC)c1OCC[N+](CC)(CC)CC`, the Potency [7] is reported as 13.4 µM (active).

In the case of `O=P1(N(CCCl)CCCl)NCCCO1` (configuration not stated), the outcome [1] is reported as “inactive”, the outcome [2] is reported as “inactive” and the outcome [3] is reported as “inactive”. The outcome [4] was “inactive”, the Potency [14] was “inactive” and the Potency [15] was “inactive”. The outcome [5] was “inactive”, the outcome [6] was “inactive” and the Potency [7] was “inactive”. For the same compound, the Potency [8] was 0.006 µM (active), the outcome [9] was “inactive” and the outcome [16] was “inactive”. For the same compound, the outcome [19] was “inactive”, the Potency [10] was “inactive” and the outcome [17] was “inactive”. For the same compound, the outcome [12] was “inactive”, the outcome [13] was “inactive” and the activation [20] was -0.25%.

In the case of `CCOP(=S)(OCC)Oc1ccc2c(C)c(Cl)c(=O)oc2c1`, the outcome [11] is reported as “inactive”.

For `CN1C(=O)COc2c(C(=O)NC3CN4CCC3CC4)cc(Cl)cc21` (configuration not stated), the outcome [11] was “inactive”.

With `O=C(CCCN1CCC2(CC1)C(=O)NCN2c1ccccc1)c1ccc(F)cc1` the outcome [1] was “inactive”, the outcome [3] was “inactive” and the outcome [4] was “inactive”. The outcome [5] was “inactive”, the outcome [6] was “inactive” and the Potency [7] was “inactive”. For the same compound, the outcome [9] was “inactive”, the outcome [19] was “inactive” and the Potency [10] was 12.6 µM (active). For the same compound, the outcome [17] was “inactive” and the outcome [12] was “inactive”.

In the case of `CC(C)N(CCC(C(N)=O)(c1ccccc1)c1ccccn1)C(C)C` (configuration not stated), the outcome [1] is reported as “inactive”, the outcome [2] is reported as “inactive” and the outcome [3] is reported as “inactive”. For the same compound, the outcome [4] was “inactive”, the Potency [14] was “inactive” and the Potency [15] was “inactive”. The outcome [5] was “inactive”, the outcome [6] was “inactive” and the Potency [7] was “inactive”. The Potency [8] was “inactive”, the outcome [9] was “inactive” and the outcome [16] was “inactive”. The outcome [19] was “inactive”, the Potency [10] was “inactive” and the outcome [17] was “inactive”. The outcome [12] was “inactive” and the outcome [13] was “inactive”.

For `NNc1ccccc1`, the outcome [11] was “inactive”.

For `CCC1(c2ccc(N)cc2)CCC(=O)NC1=O` (configuration not stated), the outcome [1] was “inactive”, the outcome [2] was “inactive” and the outcome [3] was “inactive”. The outcome [4] was “inactive”, the Potency [14] was “inactive” and the Potency [15] was “inactive”. For the same compound, the outcome [5] was “inactive”, the outcome [6] was “inactive” and the Potency [7] was “inactive”. For the same compound, the Potency [8] was “inactive”, the outcome [9] was “inactive” and the outcome [16] was “inactive”. For the same compound, the Potency [10] was “inactive”, the outcome [17] was “inactive” and the outcome [12] was “inactive”. For the same compound, the outcome [13] was “inactive” and the activation [20] was 1.56%.

In the case of `CC(C)c1cccc(C(C)C)c1O`, the outcome [1] is reported as “inactive”, the outcome [2] is reported as “inactive” and the outcome [3] is reported as “inactive”. The outcome [4] was “inactive”, the Potency [14] was “inactive” and the Potency [15] was “inactive”. The outcome [5] was “inactive”, the outcome [6] was “inactive” and the Potency [7] was “inactive”. For the same compound, the Potency [8] was “inactive”, the outcome [9] was “inactive” and the outcome [16] was “inactive”. For the same compound, the outcome [19] was “inactive”, the Potency [10] was “inactive” and the outcome [17] was “inactive”. The outcome [12] was “inactive”, the outcome [13] was “inactive” and the activation [20] was -6.88%.
